# Assay results published in article PMC7862700, “An all-to-all approach to the identification of sequence-specific readers for epigenetic DNA modifications on cytosine”.
# Key:
# Experiment in all cases: DAPPL (digital affinity profiling via proximity ligation, sequencing); 10 mM Tris-HCl pH 7.5, 50 mM NaCl, 1 mM DTT, 4% glycerol, room temperature, 30 min; GST-TFs on glutathione beads, 16-mer random dsDNA library, 0.1% formaldehyde crosslink after washing; high values mean tight binding
# Settings in all cases: protein: recombinant; tags: N-terminal GST; dsDNA, one strand shown
# [1] = target: T1, FLI1 (Homo sapiens, UniProt Q01543 1-452)
# T1 sequence: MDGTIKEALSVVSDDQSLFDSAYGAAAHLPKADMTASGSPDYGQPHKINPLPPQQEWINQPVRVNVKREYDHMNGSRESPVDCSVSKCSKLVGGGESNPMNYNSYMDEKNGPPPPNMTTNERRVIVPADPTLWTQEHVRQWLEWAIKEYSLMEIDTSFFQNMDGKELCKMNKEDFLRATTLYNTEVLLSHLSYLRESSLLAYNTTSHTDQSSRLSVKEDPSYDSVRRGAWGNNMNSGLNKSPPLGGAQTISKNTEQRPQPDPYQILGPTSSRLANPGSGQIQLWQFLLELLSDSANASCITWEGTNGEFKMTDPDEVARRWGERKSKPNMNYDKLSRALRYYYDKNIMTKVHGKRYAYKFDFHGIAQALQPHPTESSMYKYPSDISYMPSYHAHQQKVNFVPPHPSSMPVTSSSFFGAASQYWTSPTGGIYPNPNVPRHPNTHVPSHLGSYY
# Procedure, shortened: (§1)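 Pools were built from human transcription factors expressed in yeast as GST fusions, captured on glutathione beads and DNA-barcoded, along with a tag-only sample. Incubation with 200 nmole of a 16-mer random double-stranded DNA library lasted 30 min at room temperature in Tris/NaCl/DTT/glycerol buffer, and was followed by washing, 0.1% formaldehyde crosslinking, proximity ligation, PCR amplification and Illumina NextSeq500 sequencing. Binding signal is the quotient of each hexamer's read frequency for a factor and its frequency for the tag-only sample.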
# [2] = target: T2, ELK1 (Homo sapiens, UniProt P19419 1-428)
# T2 sequence: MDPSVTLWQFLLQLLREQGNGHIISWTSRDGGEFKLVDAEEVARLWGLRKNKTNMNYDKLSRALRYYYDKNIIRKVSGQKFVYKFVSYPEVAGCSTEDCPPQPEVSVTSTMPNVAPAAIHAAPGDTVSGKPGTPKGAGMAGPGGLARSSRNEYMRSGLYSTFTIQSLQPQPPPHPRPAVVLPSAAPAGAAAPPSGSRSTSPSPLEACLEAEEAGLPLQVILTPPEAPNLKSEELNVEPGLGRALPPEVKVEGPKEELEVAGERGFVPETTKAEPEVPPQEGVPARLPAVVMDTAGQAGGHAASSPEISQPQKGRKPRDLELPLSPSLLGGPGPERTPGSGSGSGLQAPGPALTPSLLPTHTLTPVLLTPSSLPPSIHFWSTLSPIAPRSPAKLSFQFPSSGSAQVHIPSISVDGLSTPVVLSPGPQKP
# Procedure, shortened: as §1
# [3] = target: T3, GABPA (Homo sapiens, UniProt Q06546 1-454)
# T3 sequence: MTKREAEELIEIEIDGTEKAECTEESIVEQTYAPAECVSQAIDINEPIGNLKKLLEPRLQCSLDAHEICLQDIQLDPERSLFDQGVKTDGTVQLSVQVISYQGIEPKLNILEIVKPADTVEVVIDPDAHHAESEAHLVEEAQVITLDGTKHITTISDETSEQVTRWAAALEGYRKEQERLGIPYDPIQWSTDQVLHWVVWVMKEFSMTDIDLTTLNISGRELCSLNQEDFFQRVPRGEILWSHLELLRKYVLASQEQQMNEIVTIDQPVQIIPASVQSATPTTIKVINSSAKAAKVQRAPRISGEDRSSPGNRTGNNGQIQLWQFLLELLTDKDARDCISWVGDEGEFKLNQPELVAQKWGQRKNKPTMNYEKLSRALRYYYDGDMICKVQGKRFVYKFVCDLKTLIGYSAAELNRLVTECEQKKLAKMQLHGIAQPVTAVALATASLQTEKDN
# Procedure, shortened: as §1
# [4] = target: T4, ERG (Homo sapiens, UniProt P11308 1-479)
# T4 sequence: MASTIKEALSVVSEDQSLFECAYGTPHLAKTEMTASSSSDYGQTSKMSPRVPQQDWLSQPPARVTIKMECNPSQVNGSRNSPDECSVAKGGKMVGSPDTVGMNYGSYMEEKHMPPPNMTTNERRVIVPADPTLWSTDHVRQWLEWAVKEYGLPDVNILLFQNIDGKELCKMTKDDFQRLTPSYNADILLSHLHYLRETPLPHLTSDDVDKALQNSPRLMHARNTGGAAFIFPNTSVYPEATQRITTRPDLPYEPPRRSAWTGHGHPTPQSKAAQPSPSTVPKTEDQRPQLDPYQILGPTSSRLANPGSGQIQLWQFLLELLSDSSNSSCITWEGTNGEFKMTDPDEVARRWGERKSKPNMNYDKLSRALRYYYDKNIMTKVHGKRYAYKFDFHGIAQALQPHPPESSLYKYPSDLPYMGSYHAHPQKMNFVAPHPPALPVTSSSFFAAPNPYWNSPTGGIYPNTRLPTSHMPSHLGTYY
# Procedure, shortened: as §1
# [5] = target: ELF1 (Homo sapiens, UniProt P32519 1-619)
# Procedure, shortened: as §1
# [6] = target: T5, EHF (Homo sapiens, UniProt Q9NZC4 1-300)
# T5 sequence: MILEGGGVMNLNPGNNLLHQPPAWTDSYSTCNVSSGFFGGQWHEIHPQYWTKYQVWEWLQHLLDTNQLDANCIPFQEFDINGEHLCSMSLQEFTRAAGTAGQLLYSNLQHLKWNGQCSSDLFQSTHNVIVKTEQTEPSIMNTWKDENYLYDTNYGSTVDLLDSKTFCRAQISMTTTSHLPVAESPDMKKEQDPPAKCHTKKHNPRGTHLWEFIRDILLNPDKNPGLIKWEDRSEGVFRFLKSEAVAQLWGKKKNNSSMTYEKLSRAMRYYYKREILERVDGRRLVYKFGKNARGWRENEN
# Procedure, shortened: as §1
# [7] = target: SPI1 (Homo sapiens, UniProt P17947 1-270)
# Procedure, shortened: as §1
# [8] = target: SPIB (Homo sapiens, UniProt Q01892 1-262)
# Procedure, shortened: as §1
# [9] = target: T6, ELK3 (Homo sapiens, UniProt P41970 1-407)
# T6 sequence: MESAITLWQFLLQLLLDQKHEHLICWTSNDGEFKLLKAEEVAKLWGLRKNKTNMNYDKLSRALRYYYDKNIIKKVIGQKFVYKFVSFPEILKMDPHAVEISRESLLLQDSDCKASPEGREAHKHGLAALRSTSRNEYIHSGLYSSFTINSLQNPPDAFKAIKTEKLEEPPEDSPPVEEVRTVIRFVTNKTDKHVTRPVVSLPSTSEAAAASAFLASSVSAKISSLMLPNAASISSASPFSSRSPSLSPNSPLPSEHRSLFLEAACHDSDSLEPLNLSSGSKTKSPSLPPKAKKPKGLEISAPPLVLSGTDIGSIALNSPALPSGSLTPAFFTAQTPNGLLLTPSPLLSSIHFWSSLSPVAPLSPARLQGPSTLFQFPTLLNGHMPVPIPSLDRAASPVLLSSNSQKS
# Procedure, shortened: as §1
# Chain of SPIB (Q01892 whole entry): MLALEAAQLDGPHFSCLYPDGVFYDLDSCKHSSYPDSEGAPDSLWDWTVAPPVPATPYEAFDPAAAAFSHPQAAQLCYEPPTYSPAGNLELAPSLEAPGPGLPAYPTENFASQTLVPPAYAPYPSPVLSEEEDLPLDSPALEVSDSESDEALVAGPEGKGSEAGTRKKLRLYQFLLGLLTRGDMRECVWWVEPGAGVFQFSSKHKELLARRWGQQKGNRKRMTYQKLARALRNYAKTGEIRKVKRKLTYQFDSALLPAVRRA
# Chain of ELF1 (P32519 whole entry): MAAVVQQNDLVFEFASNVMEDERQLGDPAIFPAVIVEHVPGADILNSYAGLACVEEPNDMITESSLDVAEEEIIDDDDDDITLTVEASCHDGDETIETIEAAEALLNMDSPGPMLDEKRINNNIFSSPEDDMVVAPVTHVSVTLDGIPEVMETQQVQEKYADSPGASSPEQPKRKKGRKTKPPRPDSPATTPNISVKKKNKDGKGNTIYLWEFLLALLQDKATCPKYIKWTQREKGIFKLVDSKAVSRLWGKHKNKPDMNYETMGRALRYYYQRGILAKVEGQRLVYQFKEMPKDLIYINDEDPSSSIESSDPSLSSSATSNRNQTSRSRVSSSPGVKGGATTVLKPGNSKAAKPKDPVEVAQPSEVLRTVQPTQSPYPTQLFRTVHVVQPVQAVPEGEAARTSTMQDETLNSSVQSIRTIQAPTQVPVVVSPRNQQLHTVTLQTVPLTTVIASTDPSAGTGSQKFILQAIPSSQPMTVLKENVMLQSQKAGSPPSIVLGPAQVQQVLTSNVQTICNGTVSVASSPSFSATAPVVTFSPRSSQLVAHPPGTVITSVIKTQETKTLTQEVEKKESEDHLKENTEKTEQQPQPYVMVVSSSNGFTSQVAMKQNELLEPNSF
Sequence,binding signal [1],binding signal [2],binding signal [3],binding signal [4],binding signal [5],binding signal [6],binding signal [7],binding signal [8],binding signal [9]
ATACGA,"1.09 fold enrichment (6-mer frequency, TF over GST control)","1.12 fold enrichment (6-mer frequency, TF over GST control)","1.1 fold enrichment (6-mer frequency, TF over GST control)","1.14 fold enrichment (6-mer frequency, TF over GST control)","1.14 fold enrichment (6-mer frequency, TF over GST control)","1.12 fold enrichment (6-mer frequency, TF over GST control)","1.08 fold enrichment (6-mer frequency, TF over GST control)","1.09 fold enrichment (6-mer frequency, TF over GST control)","1.23 fold enrichment (6-mer frequency, TF over GST control)"
CTGGTA,"1.3 fold enrichment (6-mer frequency, TF over GST control)","1.34 fold enrichment (6-mer frequency, TF over GST control)","1.29 fold enrichment (6-mer frequency, TF over GST control)","1.4 fold enrichment (6-mer frequency, TF over GST control)","1.38 fold enrichment (6-mer frequency, TF over GST control)","1.4 fold enrichment (6-mer frequency, TF over GST control)","1.33 fold enrichment (6-mer frequency, TF over GST control)","1.4 fold enrichment (6-mer frequency, TF over GST control)","1.35 fold enrichment (6-mer frequency, TF over GST control)"
CGGCTC,"1.27 fold enrichment (6-mer frequency, TF over GST control)","1.29 fold enrichment (6-mer frequency, TF over GST control)","1.2 fold enrichment (6-mer frequency, TF over GST control)","1.33 fold enrichment (6-mer frequency, TF over GST control)","1.27 fold enrichment (6-mer frequency, TF over GST control)","1.31 fold enrichment (6-mer frequency, TF over GST control)","1.33 fold enrichment (6-mer frequency, TF over GST control)","1.33 fold enrichment (6-mer frequency, TF over GST control)","1.31 fold enrichment (6-mer frequency, TF over GST control)"
TCTTCG,"1.45 fold enrichment (6-mer frequency, TF over GST control)","1.49 fold enrichment (6-mer frequency, TF over GST control)","1.45 fold enrichment (6-mer frequency, TF over GST control)","1.41 fold enrichment (6-mer frequency, TF over GST control)","1.51 fold enrichment (6-mer frequency, TF over GST control)","1.31 fold enrichment (6-mer frequency, TF over GST control)","1.47 fold enrichment (6-mer frequency, TF over GST control)","1.57 fold enrichment (6-mer frequency, TF over GST control)","1.49 fold enrichment (6-mer frequency, TF over GST control)"
TGCTGG,"1.08 fold enrichment (6-mer frequency, TF over GST control)","1.09 fold enrichment (6-mer frequency, TF over GST control)","1.08 fold enrichment (6-mer frequency, TF over GST control)","1.01 fold enrichment (6-mer frequency, TF over GST control)","1.11 fold enrichment (6-mer frequency, TF over GST control)","1.11 fold enrichment (6-mer frequency, TF over GST control)","1.19 fold enrichment (6-mer frequency, TF over GST control)","1.1 fold enrichment (6-mer frequency, TF over GST control)","1.14 fold enrichment (6-mer frequency, TF over GST control)"
CTTCGG,"1.48 fold enrichment (6-mer frequency, TF over GST control)","1.46 fold enrichment (6-mer frequency, TF over GST control)","1.58 fold enrichment (6-mer frequency, TF over GST control)","1.35 fold enrichment (6-mer frequency, TF over GST control)","1.39 fold enrichment (6-mer frequency, TF over GST control)","1.24 fold enrichment (6-mer frequency, TF over GST control)","1.37 fold enrichment (6-mer frequency, TF over GST control)","1.46 fold enrichment (6-mer frequency, TF over GST control)","1.38 fold enrichment (6-mer frequency, TF over GST control)"
TTGTTC,"1.5 fold enrichment (6-mer frequency, TF over GST control)","1.41 fold enrichment (6-mer frequency, TF over GST control)","1.53 fold enrichment (6-mer frequency, TF over GST control)","1.34 fold enrichment (6-mer frequency, TF over GST control)","1.44 fold enrichment (6-mer frequency, TF over GST control)","1.64 fold enrichment (6-mer frequency, TF over GST control)","1.51 fold enrichment (6-mer frequency, TF over GST control)","1.57 fold enrichment (6-mer frequency, TF over GST control)","1.39 fold enrichment (6-mer frequency, TF over GST control)"
